According to PubChem BioAssay AID720549 (National Center for Advancing Translational Sciences (NCATS), 2013):
Results filed as inconclusive are left out. A call without a number means that no potency is given here. Calls of active or inactive are those of the source. Calls come from the whole dose curve; as a rule, active = well fitted inhibition curve with a large enough effect; inconclusive = small, poorly fitted or top-dose-only effect; inactive = flat fitted curve, though single readings scatter.

Biological target: RecQ-like DNA helicase BLM (Homo sapiens) (UniProt P54132)
Sequence (P54132 whole entry, looked up): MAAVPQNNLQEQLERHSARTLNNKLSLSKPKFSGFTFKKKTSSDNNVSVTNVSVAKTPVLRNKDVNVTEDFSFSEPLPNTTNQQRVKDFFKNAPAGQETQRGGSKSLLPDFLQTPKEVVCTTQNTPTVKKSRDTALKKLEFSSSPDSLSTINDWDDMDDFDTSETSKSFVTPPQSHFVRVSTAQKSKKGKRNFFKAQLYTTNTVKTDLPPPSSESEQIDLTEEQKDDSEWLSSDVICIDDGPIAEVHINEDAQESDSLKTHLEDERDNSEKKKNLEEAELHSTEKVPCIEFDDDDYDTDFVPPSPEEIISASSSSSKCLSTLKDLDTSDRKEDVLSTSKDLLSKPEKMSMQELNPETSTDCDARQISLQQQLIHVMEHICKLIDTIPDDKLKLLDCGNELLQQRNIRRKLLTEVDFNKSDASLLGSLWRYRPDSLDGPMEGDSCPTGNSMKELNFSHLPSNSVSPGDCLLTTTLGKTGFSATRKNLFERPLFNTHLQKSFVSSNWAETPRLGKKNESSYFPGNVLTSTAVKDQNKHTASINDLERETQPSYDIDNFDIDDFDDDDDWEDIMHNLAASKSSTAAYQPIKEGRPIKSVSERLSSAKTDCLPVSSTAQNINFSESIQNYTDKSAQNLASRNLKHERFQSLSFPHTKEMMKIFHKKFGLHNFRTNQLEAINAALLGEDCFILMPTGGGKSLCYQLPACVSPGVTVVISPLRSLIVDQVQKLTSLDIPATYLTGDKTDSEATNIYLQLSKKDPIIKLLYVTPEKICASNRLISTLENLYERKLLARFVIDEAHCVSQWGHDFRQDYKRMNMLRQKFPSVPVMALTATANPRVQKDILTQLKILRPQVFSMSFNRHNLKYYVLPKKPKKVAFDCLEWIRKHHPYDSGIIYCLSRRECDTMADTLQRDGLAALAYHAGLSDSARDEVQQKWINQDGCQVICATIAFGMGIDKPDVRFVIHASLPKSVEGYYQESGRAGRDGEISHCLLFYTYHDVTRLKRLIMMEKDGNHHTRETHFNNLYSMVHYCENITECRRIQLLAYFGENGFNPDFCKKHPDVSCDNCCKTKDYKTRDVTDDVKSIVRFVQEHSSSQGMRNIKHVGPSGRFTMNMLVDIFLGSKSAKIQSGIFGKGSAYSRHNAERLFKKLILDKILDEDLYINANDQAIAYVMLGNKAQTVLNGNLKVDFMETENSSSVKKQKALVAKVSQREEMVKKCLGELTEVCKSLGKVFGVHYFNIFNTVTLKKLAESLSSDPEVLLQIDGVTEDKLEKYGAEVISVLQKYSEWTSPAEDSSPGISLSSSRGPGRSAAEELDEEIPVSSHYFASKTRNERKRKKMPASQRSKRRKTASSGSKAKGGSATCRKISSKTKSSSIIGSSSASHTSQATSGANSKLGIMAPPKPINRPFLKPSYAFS
Assay: qHTS for Inhibitors of Bloom's syndrome helicase (BLM): Helicase ATPase Orthogonal Confirmatory Assay for SAR
Details: purified BLM helicase ATPase activity assay; series mostly up to 57.1 µM
From the text: Human RecQ DNA helicases participate in maintenance of genome stability and DNA repair. While other types of helicases have been explored as targets for drug development, members of the RecQ family have remained less well characterized. Mutations of the Bloom helicase gene have been associated with the rare human genetic disease called Bloom syndrome. […] Moreover, identified inhibitors can be used in cells and animal models to examine the consequences of inhibition on the survival of cancer cells where it has been shown that BLM plays an important role.
A fluorescence-based, biochemical assay in 1536 well format was developed to evaluate inhibition of BLM DNA unwinding activity. This assay was used to screen the MLPCN library. The resulting compounds were subjected to orthogonal and secondary biochemical assays to triage the initial hits, to classify compounds based on mode of action and to derive structure activity relationships (SARs) of candidate effectors. The data herein is the result of the Helicase ATPase orthogonal confirmatory assay. This luminescence assay employs a purified BLM enzyme and a single stranded BLM oligo substrate ([…]). For this assay increase in luminescence signal is greater than or equal to 700 RLU. Inhibition is the desired outcome for this assay.
NIH Chemical Genomics Center [NCGC]
NIH Molecular Libraries Probe Centers Network [MLPCN]
Assay Submitter (PI): Opher Gileadi, Structural Genomics Consortium, University of Oxford, UK
Three microliter of reaction buffer (25mM Tris-HCl pH 8.0, 50mM NaCl, 2mM MgCl2, 1mM DTT, and 0.01% Tween- 20, and 2nM BLM enzyme) was dispensed into a 1536-well assay plates (Greiner, solid white medium-binding) via Aurora Discovery BioRAPTR Flying Reagent Dispenser (FRD). Compounds (23nl each in columns 5-48) and control (23nl each in column 2 as dose-response) were transferred via a Kalypsys pintool equipped with a 1536-pin array. The plates were incubated for 15 min at room temperature followed by addition of 1 ul of substrates (200nM single-stranded oligonucleotide and 100uM ATP, final concentrations) to start the reaction. After 15 min., the reaction was terminated by the addition of 2.5ul of ADP-Glo Reagent I (Promega) to each well and incubation at room temperature for 30 min. Next, 5ul of ADP-Glo Reagent II (Promega) was added to each well. After 30 min at room temperature, the luminescence signal was detected using the ViewLux CCD imager. The data was normalized against no-inhibitor and no-enzyme controls and the resulting percent inhibition data were fitted to a sigmoidal dose response using a four-parameter Hill equation.

| SMILES | Potency |
| --- | --- |
| O=c1c(Nc2ccc(F)c(C(F)(F)F)c2)c(Nc2nnc(-c3ccncc3)s2)c1=O | inactive |
| Cc1ccccc1-c1nnc(NC(=O)Nc2ccc3ccccc3c2)s1 | inactive |
| O=C(Nc1ccc(F)c(C(F)(F)F)c1)Nc1ccc(-c2ccncc2)s1 | inactive |
| CC(=O)c1cccc(NC(=O)Nc2nnc(-c3ccncc3)s2)c1 | inactive |
| O=C(Nc1ccc2ccccc2c1)Nc1nnc(-c2ccccc2)s1 | inactive |
| O=C(Nc1ccc2ccccc2c1)Nc1nnc(-c2ccccn2)s1 | inactive |
| N#Cc1cc(NC(=O)Nc2nnc(-c3ccncc3)s2)ccc1Br | 0.646 µM (active) |
| Cc1cc(NC(=O)Nc2nnc(C3CCCCC3)s2)ccc1F | inactive |
| CCCCCCNC(=O)Nc1nnc(-c2ccncc2)s1 | inactive |
| O=C(Nc1ccc(Cl)c(Cl)c1)N1CCN(c2ccncc2)CC1 | inactive |
| O=C(Nc1ccc(Cl)c(Cl)c1)Nc1ccc(-c2ccncc2)s1 | inactive |
| Nc1ccc(-c2nnc(NC(=O)Nc3ccc(Cl)c(Cl)c3)s2)cc1 | inactive |
| COc1ccccc1CNC(=O)Nc1nnc(-c2ccncc2)s1 | inactive |
| Cc1cc(NC(=O)Nc2cccc(-c3ccncc3)n2)ccc1F | inactive |
| CN(C(=O)Nc1ccc2ccccc2c1)c1nnc(-c2ccncc2)s1 | inactive |
| COc1ccc(NC(=O)Nc2ccc(-c3nc4ccccc4[nH]3)cc2)cc1OC | inactive |
| O=C(Nc1ccc(-n2cncn2)c(C(F)(F)F)c1)Nc1nnc(-c2ccncc2)s1 | 20.4 µM (active) |
| Cc1cc(NC(=O)Nc2nnc(-c3cccnc3)s2)ccc1F | inactive |
| O=C(Nc1ccc(Cl)c(Cl)c1)Nc1nnc(-c2ccncc2)o1 | inactive |
| O=S(=O)(Cc1ccc(Cl)c(Cl)c1)Nc1nnc(-c2ccncc2)s1 | inactive |

| SMILES | Potency |
| --- | --- |
| O=C(Nc1nnc(-c2ccncc2)s1)Oc1ccc2ccccc2c1 | 32.4 µM (active) |
| O=c1c(Nc2ccc(Br)c(Br)c2)c(Nc2nnc(-c3ccncc3)s2)c1=O | 20.4 µM (active) |
| O=C(Nc1nnc(-c2ccncc2)s1)Nc1cccc2ccccc12 | 5.61 µM (active) |
| O=C(NCc1ccccc1)Nc1nnc(-c2ccncc2)s1 | inactive |
| O=C(Nc1ccc(F)c(C(F)(F)F)c1)Nc1cccc(-c2ccncc2)n1 | inactive |
| COc1ccc(-c2nnc(NC(=O)Nc3ccc4ccccc4c3)s2)cc1OC | inactive |
| O=C(Nc1ccc(Cl)c(C(F)(F)F)c1)Nc1nnc(-c2ccncc2)s1 | inactive |
| O=C(Nc1ccc(Br)cc1)Nc1nnc(-c2ccncc2)s1 | 8.13 µM (active) |
| O=C(NCc1ccc(Cl)c(Cl)c1)Nc1nnc(-c2ccncc2)s1 | inactive |
| O=C(Nc1ccc(Cl)c(Cl)c1)Nc1nnc(-c2ccncc2)s1 | 6.46 µM (active) |
| O=C(Nc1ccc(Cl)c(Cl)c1)Nc1nnc(-c2ccc(F)cc2)s1 | inactive |
| O=c1c(Nc2ccc(Cl)c(Cl)c2)c(Nc2nnc(-c3ccncc3)s2)c1=O | 6.46 µM (active) |
| O=C(Nc1cccc(C(=O)O)c1)Nc1nnc(-c2ccncc2)s1 | inactive |
| O=C(Nc1ccc(-n2ccnc2)c(F)c1)Nc1nnc(-c2ccncc2)s1 | 14.5 µM (active) |
| O=C(Nc1ccc2c(c1)OCCO2)Nc1nnc(-c2ccncc2)s1 | inactive |
| Cc1cc(NC(=O)Nc2nnc(C3CCCCC3)s2)ccc1Cl | inactive |
| O=C(Nc1cc(F)cc(F)c1)Nc1nnc(-c2ccncc2)s1 | inactive |
| O=C(Nc1ccc(N2CCOCC2)c(C(F)(F)F)c1)Nc1nnc(-c2ccncc2)s1 | inactive |
| O=C(Nc1ccc(Cl)c(Cl)c1)Nc1ncc(-c2ccncc2)s1 | inactive |
| Cc1cc(Nc2c(Nc3nnc(-c4ccncc4)s3)c(=O)c2=O)ccc1Cl | inactive |
